In PubChem BioAssay (NCI):
This is part of a sample that, as a whole, favours compounds with a hit. Of some 83,000 tested, about 20% had one in any assay.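 Cells were grown in 96-well plates and exposed to the test compound at a single concentration for 48 hours; results are reported as percent growth, with values below 10 considered active.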 Active and inactive are the calls of the source.

Key:
Experiment in all cases: NCI-60 one-dose screen, 48 h (100 = growth as untreated, 0 = no growth, -100 = all killed)
Conditions in all cases: 10 µM unless noted
[1] = system: RPMI-8226 leukemia
[2] = system: OVCAR-8 ovarian
[3] = system: OVCAR-5 ovarian
[4] = system: OVCAR-4 ovarian
[5] = system: IGROV1 ovarian
[6] = system: OVCAR-3 ovarian
[7] = system: HS 578T breast
[8] = system: NCI/ADR-RES ovarian
[9] = system: BT-549 breast
[10] = system: MDA-MB-435 melanoma
[11] = system: SW-620 colon
[12] = system: MCF7 breast
[13] = system: HCT-116 colon
[14] = system: HCC-2998 colon
[15] = system: KM12 colon
[16] = system: T-47D breast
[17] = system: SK-OV-3 ovarian

Measured: growth

CC[C@@H](C[C@H](CCO)c1ccccc1)c1cc2ccccc2o1
inactive: [1] 90.8% | [2] 91% | [3] 96.7% | [4] 85.3% | [5] 97.8% | [6] 95.7% | [7] 93% | [8] 93.1% | [9] 97.7% | [10] 102% | [11] 89.6% | [12] 117% | [13] 76.6% | [14] 109% | [15] 88.7%

COc1ccccc1C(=O)NC(=S)Nc1ccc(-c2nc3ccccc3[nH]2)cc1
active: [4] -60.7% | [6] -36%
inactive: [1] 57.1% | [2] 53.1% | [3] 90.5% | [5] 69% | [7] 36.5% | [8] 38.7% | [16] 80.3% | [9] 32.3% | [10] 50.3% | [11] 43.5% | [12] 21.3% | [14] 85.9% | [15] 53.2%

COc1cc2c(c(OC)c1OC)C(=O)/C(=C/c1cc(C)c(O)c(C)c1)S2
active: [6] 8.16% | [10] -37.2%
inactive: [1] 21.8% | [2] 41.5% | [3] 65.2% | [4] 51.8% | [5] 45.7% | [7] 29.4% | [8] 14.1% | [16] 47.6% | [9] 56.9% | [11] 39.3% | [12] 21.7% | [13] 33.2% | [14] 46.4% | [15] 20.9%

NC(=O)CC1(O)C=C(Br)C(=O)C(Br)=C1
active: [1] -31.3% | [6] -9.94% | [11] -36.1% | [13] -61.9%
inactive: [2] 95.9% | [3] 70.2% | [4] 34.7% | [5] 82.2% | [16] 31% | [9] 28.8% | [10] 32.4% | [12] 25.6% | [14] 76.3% | [15] 109%

COc1ccc(C2=NC(=O)NC2c2ccc(OC)cc2)cc1 (stereo not given)
inactive: [1] 57.4% | [2] 97.6% | [3] 77.8% | [4] 74.8% | [5] 77.8% | [6] 69% | [16] 62.5% | [11] 38.7% | [12] 29.3% | [13] 47% | [15] 41.1%
active: [8] 1.85% | [10] 9.83%

C=C1C(=O)O[C@H]2[C@H]1CC/C(Cn1cc(CNCCc3c[nH]c4ccccc34)nn1)=C\CC[C@@]1(C)O[C@@H]21
inactive: [1] 76.5% | [2] 92.5% | [3] 88.8% | [17] 80.9% | [5] 68.8% | [6] 69.4% | [7] 92.4% | [8] 99.9% | [9] 90.6% | [10] 97% | [11] 46.1% | [12] 90.2% | [13] 64.8% | [14] 97.1% | [15] 98%

CC(=O)c1ccc2c(c1)CCN2
inactive: [1] 94.7% | [2] 99.5% | [3] 101% | [17] 99.9% | [5] 117% | [6] 124% | [7] 114% | [8] 110% | [16] 105% | [9] 106% | [10] 111% | [11] 113% | [12] 98.3% | [13] 100% | [15] 110%

COc1ccc(-c2nc3ncccn3c2/C=C/C(=O)c2cc(OC)c(OC)c(OC)c2)cc1
active: [1] -32.2% | [2] 9.62% | [4] 7.94% | [17] -13.5% | [6] -24.4% | [11] -1.58% | [12] 3.17% | [13] -84.8% | [14] -58.4% | [15] -56.9%
inactive: [5] 17.2% | [16] 17.8% | [9] 15.6% | [10] 15.2%

Cc1ccc2c(n1)C(=O)C(Oc1ccc(F)cc1)=CC2=O
inactive: [1] 43.4% | [2] 87% | [3] 111% | [4] 96.6% | [5] 109% | [6] 73.2% | [7] 105% | [8] 97.1% | [16] 40% | [10] 101% | [11] 84.7% | [12] 81.1% | [13] 90.8% | [14] 108% | [15] 101%

O=C(C[C@@]1(O)C(=O)Nc2c(Cl)ccc(Cl)c21)c1ccc(C2CC2)cc1
inactive: [1] 23.4% | [2] 29.7% | [3] 33.4% | [4] 54.3% | [5] 22.9% | [16] 40.5% | [11] 19.4% | [12] 16.5% | [15] 24.7%
active: [6] -11.9% | [7] 7.19% | [8] 5.4% | [10] -48% | [14] 9.4%

COc1cc(-c2ccc(-c3ccc(C(=N)N)nc3)s2)cc(OC)c1OC
active: [6] -41.9% | [12] -1.33%
inactive: [2] 57.2% | [3] 81% | [4] 60.9% | [5] 62.5% | [7] 64.4% | [8] 78.6% | [16] 66.2% | [9] 89.8% | [10] 37.1% | [11] 29.2% | [14] 12.1% | [15] 49.1%

C=C(C)[C@@H]1CC[C@]2(C(=O)NCC(=O)O)CC[C@]3(C)[C@H](CC[C@@H]4[C@@]5(C)Cc6c([nH]c7ccccc67)C(C)(C)[C@@H]5CC[C@]43C)[C@@H]12
inactive: [1] 79.8% | [2] 78.4% | [3] 107% | [4] 75.9% | [5] 83.3% | [6] 90.5% | [7] 56.9% | [8] 95.4% | [9] 65.7% | [10] 87.1% | [11] 85% | [12] 81.4% | [13] 77.4% | [14] 98.4% | [15] 88.1%

O=S(=O)(Nc1ccsc1-c1nc(-c2ccccc2)no1)c1cc(Cl)cc(Cl)c1
inactive: [1] 82.6% | [2] 92.4% | [3] 86.5% | [4] 93.8% | [5] 100% | [6] 96.7% | [7] 94.1% | [8] 94% | [9] 99.5% | [10] 88.9% | [11] 95.8% | [12] 92.4% | [13] 89.9% | [14] 104% | [15] 93.2%

O=C1CSC(c2ccc(O)cc2)N1c1nnc(Cn2cnnc2)o1 (stereo not given)
inactive: [1] 62% | [3] 96.1% | [4] 88.6% | [17] 112% | [5] 104% | [6] 15.2% | [7] 64.7% | [8] 92.2% | [16] 92.3% | [9] 55.8% | [11] 67.4% | [12] 84% | [13] 93% | [14] 112% | [15] 49.9%
active: [10] -1.5%

O=[N+]([O-])c1cccc(/C=C/c2ccccn2)c1
active: [12] 7.24%
inactive: [1] 51.7% | [2] 86.2% | [3] 96.2% | [4] 70.5% | [5] 86.7% | [6] 59.4% | [8] 81.2% | [16] 37.9% | [10] 98.4% | [11] 47.7% | [13] 39.6% | [14] 62.2% | [15] 65.9%

CC(=O)NCC(=O)Nc1ccc(-c2nnc3ccccn23)nc1.CC(=O)NCC(=O)Nc1ccc(-c2nnc3ccccn23)nc1.[Pt+2]
inactive: [1] 108% | [2] 94.3% | [3] 114% | [4] 119% | [5] 106% | [6] 107% | [7] 104% | [8] 106% | [16] 105% | [9] 114% | [10] 114% | [11] 105% | [12] 110% | [13] 95.4% | [14] 106% | [15] 109%

Cn1ncc2c(Nc3ccc(Br)cc3)nc(Nc3ccc(Br)cc3)nc21
active: [12] 3.89%
inactive: [1] 23.2% | [2] 59.6% | [3] 56.9% | [4] 51.9% | [5] 48.9% | [6] 68.2% | [8] 21.5% | [16] 29.1% | [9] 62.5% | [10] 33.5% | [11] 52.7% | [13] 37% | [15] 37.1%

CC12CC(C#N)CCC1O2 (stereo not given)
inactive: [1] 106% | [2] 105% | [3] 105% | [17] 115% | [5] 99.2% | [6] 117% | [8] 115% | [16] 116% | [9] 111% | [10] 121% | [11] 97.3% | [12] 97.9% | [13] 108% | [14] 114% | [15] 113%

O=C(Oc1ccc[nH]c1=O)c1cc([N+](=O)[O-])cc([N+](=O)[O-])c1
inactive: [2] 93.6% | [3] 106% | [4] 110% | [17] 116% | [5] 162% | [6] 113% | [7] 124% | [8] 114% | [16] 109% | [9] 75.6% | [10] 121% | [11] 107% | [12] 96.2% | [13] 103% | [15] 116%
